Shown are actives, neighbours in structure and some others; about 2.9% of the full set was active somewhere.
S1P4 agonist – agonists of human S1P4 receptor; O95977; S1P4-expressing cell line, agonist reporter assay; activation, % at 4.98 µM; 220,000 tested, 0.35% active; in the data active = activation above about 11%;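 also: 0% = DMSO vehicle and 100% = reference agonist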
Hsp70 act – switches on Hsp70 transcription; HeLa Hsp70 promoter luciferase reporter, luminescence; scaled: vehicle 0, proteasome-inhibitor control 100%; activation, % at 10 µM; 200,000 tested, 0.04% active; AID 1203;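 active = activation above the mean across all tested compounds plus 3 SD, cutoff set per campaign, cut at about 5.5% in these data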;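 also: 100% = MG132 at 30 µM as the positive control and 0% = DMSO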
HSF1 activator – increases HSF-1 driven luciferase reporter signal; NIH3T3-HGL HSF-1 luciferase reporter, MG132, 8 h; 100% = twice DMSO control signal; 300,000 tested, 1.7% active; activation, % at 9 µM; AID 504408;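 active = mean replicate activation of at least 50% with a set share of replicates each reaching 50%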;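 also: 0% = median of the neutral control wells and 100% = twice that signal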
S1P3 antag – S1P3 (human) receptor antagonism. CHO S1P3 NFAT-BLA reporter, FRET fluorescence, antagonist mode. AID 485. 170,000 tested, 0.27% active. inhibition, % at 4.98 µM. Q99500;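 active = inhibition above the plate cutoff, the mean inhibition of test wells on that plate plus 3 SD, cut at about 28% in these data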;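 also: cells challenged with S1P at its EC80 of 0.8 µM; blue over green emission ratio from cleaved BLA substrate after 4 h stimulation; 0% = S1P-stimulated wells and 100% = unstimulated DMSO-only wells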
Target sequence (Q99500 whole entry, looked up): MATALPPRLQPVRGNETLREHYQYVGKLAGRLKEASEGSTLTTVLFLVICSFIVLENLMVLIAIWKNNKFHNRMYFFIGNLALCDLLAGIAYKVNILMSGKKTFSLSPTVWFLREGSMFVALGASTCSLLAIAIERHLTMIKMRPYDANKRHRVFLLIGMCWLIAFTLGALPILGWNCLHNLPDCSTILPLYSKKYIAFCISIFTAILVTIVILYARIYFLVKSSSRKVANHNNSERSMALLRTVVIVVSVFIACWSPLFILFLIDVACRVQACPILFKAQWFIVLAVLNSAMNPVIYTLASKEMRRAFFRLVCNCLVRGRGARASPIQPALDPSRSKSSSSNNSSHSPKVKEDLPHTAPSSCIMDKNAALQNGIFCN
S1P4 antagonist – human S1P4 receptor antagonism; S1P4-expressing cells, antagonist mode, reporter read-out; 220,000 tested, 0.26% active; AID 1510; inhibition, % at 4.98 µM; in the data active = inhibition above about 29%;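 also: 0% = wells stimulated with agonist and 100% = vehicle wells without agonist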
HSF1 inh – HSF1 inhibition; NIH3T3-HGL HSE-luciferase, MG132-induced, luminescence 8 h; stronger effect = lower value; AID 2098; activity change, negative = inhibition, % at 7.5 µM (by protocol); 300,000 tested, 0.77% active;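 active = more than half of replicate wells show activity change below -50%, luminescence cut by over half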;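 also: luciferase reports HSF-1 transcriptional activity via heat shock element; 0% = median of DMSO wells and -100% = zero luminescence signal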
* = called active by the depositor; · = no result given.

SMILES	S1P4 agonist	Hsp70 act	HSF1 activator	S1P3 antag	S1P4 antagonist	HSF1 inh
CCCCN(C)CCN1C(=O)C2C(C(=O)Nc3ccc(C)cc3)C3C=CC2(O3)C1C(=O)NC1CCCCC1 (stereo unspecified)	·	·	3	·	·	7
CN(Cc1cccc(F)c1)C(=O)CNS(=O)(=O)c1ccc2ccccc2c1	·	·	63*	·	·	29
O=C(/C=C/c1ccc(OCCCF)cc1)N1CCN(Cc2ccccc2)CC1	·	·	61*	·	·	8
CC(=O)Nc1ccc(S(=O)(=O)NCc2csc(C)n2)cc1	3	0	-90	-8	-6	-87*
Nc1nc(NCCc2ccccc2)nc(NCc2ccccc2)c1[N+](=O)[O-]	·	·	-6	·	·	0
C=CCSc1nc2ccccc2n1C(=O)/C=C/c1ccc(OC)c(OC)c1	0	0	71*	·	-8	44
O=S(=O)(Cc1ccccc1)NCC1CCCN(Cc2ccc3nonc3c2)C1 (stereo unspecified)	5	0	25	2	-5	0
c1ccc(-c2cn3nc(-c4ccccc4)sc3n2)cc1	·	·	-61	-2	·	-56*
CCc1nc2cc(CC(=O)O)ccc2o1	-1	0	-8	·	-13	-2
Cc1cccc(Nc2nc(-c3ccc(F)c(C)c3)cs2)n1	·	·	67*	·	·	46
COc1ccc(-c2nnc(SCC#N)o2)cc1	-1	0	18	-6	-4	1
O=C(CCc1c[nH]c2ccccc12)NCCc1ccc(Cl)cc1	·	·	55*	·	·	18
CC1CCN(C(=S)NC(=O)c2cccs2)CC1	0	0	-9	-12	-11	-2
O=C(Oc1cccc(NC2=NS(=O)(=O)c3ccccc32)c1)c1cccnc1	0	1	2	-5	-3	4
CCC(COC)NC(=O)CCc1nnc(Cc2cccc(C(F)(F)F)c2)o1 (stereo unspecified)	2	0	54*	7	-10	39
Cc1ccc(-c2nc3ccccn3c2NCc2ccc3c(c2)OCO3)cc1	0	0	34	·	-5	16
COc1ccc(-c2[nH]ncc2CN(CCO)CC23CC4CC(CC(C4)C2)C3)c(OC)c1	1	0	-3	1	0	-1
C=C(C(=O)c1ccccc1)C(C)C(=C)C(=O)c1ccccc1	0	0	79*	6	14	59
COc1cccc(-c2c(C#N)c(N)nc3c2c(C)nn3-c2ccccc2)c1O	·	·	63*	·	·	52
C=CCn1c(=O)c(C(=O)Nc2ccc(C)cc2)c(O)c2ccccc21	·	·	2	·	·	2
CCOC(=O)C1CCCN(CCC(=O)Nc2cc(OC)ccc2OC)C1 (stereo unspecified)	·	·	-62	·	·	-51*
CC(C)CCSc1nc2ccccc2[nH]1	0	0	65*	-11	-12	48
CC1CCc2nc(NC(=O)CSc3nc4ccccc4o3)sc2C1 (stereo unspecified)	-1	0	-63	-6	-30	-59*
CCN(CC)C(=O)COc1ccc(C=O)cc1OC	2	0	75*	-8	-13	38
CCOC(=O)c1c(N2CCCCC2)c2ccccc2[nH]c1=O	2	0	-64	·	-20	-59*
SMILES	S1P4 agonist	Hsp70 act	HSF1 activator	S1P3 antag	S1P4 antagonist	HSF1 inh
COc1cc(/C=N/NC(=O)c2cc(-c3cccs3)nc3ccccc23)ccc1O	0	·	-9	-5	5	-3
Cc1ccc(Oc2ccc(OCC(=O)NC3CCS(=O)(=O)C3)cc2)cc1 (stereo unspecified)	·	·	53*	·	·	37
CN(C)c1cccc(C(=O)OC(C(=O)Nc2ccc([N+](=O)[O-])cc2Br)c2ccccc2)c1 (stereo unspecified)	0	0	-1	3	-18	-6
CCCCc1nnc(NC(=O)C2CCN(c3ncnc4sc(C)c(C)c34)CC2)s1	·	·	7	·	·	12
Cc1cc(C)nc(-n2nc(C)cc2NC(=O)CNCc2ccccc2)n1	-2	0	48	·	-12	4
COc1ccc(-c2csc(NC(=S)NC(=O)c3ccco3)n2)cc1	-1	0	52*	4	-13	29
COc1ccc(Cc2noc(CN(C)CC(O)c3ccccc3)n2)cc1OC (stereo unspecified)	1	0	6	-23	-4	-8
Cc1ccc(Nc2cc(-n3nc(C)cc3C)ncn2)c(C)c1	-1	0	22	-1	3	6
COc1ccc2c(c1)c(C(=O)CNc1nc(C)cs1)c(C)n2C	-3	0	61*	-48	-2	25
Cc1cc(=O)[nH]c(N/N=C/c2c[nH]c3ccccc23)n1	0	·	36	-2	14	7
CCn1c(=O)c(C(=O)CN2CCOCC2)c(N)n(Cc2ccccc2)c1=O	-1	0	-7	77*	11	-4
Cc1ccc(-n2ncc(Cl)c2C(=O)NC2CC2)cc1	0	1	54*	3	8	15
Cc1ccc(C(=O)CN2C(=O)C(=O)N(Cc3ccccc3)C2=O)cc1	-2	0	-11	-5	0	-4
O=C(/C=C/c1ccc(Cl)cc1)Nc1nccs1	0	0	63*	14	-10	38
Cc1cc(C)c(NC(=O)C2CC3CCC2C3)c(C)c1 (stereo unspecified)	·	·	-2	·	·	5
C/C(N)=C(/C#N)C(=O)COC(=O)c1ccc(NC(N)=O)cc1	-1	·	-9	-16	-4	-3
COc1ccc(C)cc1NC(=O)c1nnn(Cc2cccc(C(F)(F)F)c2)c1N	0	0	0	21	10	2
O=C1CCC2S/C(=C/Nc3ccc(C(F)(F)F)cc3)C(=O)N12 (stereo unspecified)	3	-1	-72	-6	2	-65*
O=C(CCCC1=NS(=O)(=O)c2ccccc2N1)OCc1ccc(Cl)cc1	·	·	5	·	·	7
Cc1ccc(Nc2ncc3c(n2)CC(C)CC3=O)c(C)c1 (stereo unspecified)	0	·	59*	-2	-9	27
CCN(CC)C(=O)Cn1cnc2sc(C(=O)N3CCN(Cc4ccc5c(c4)OCO5)CC3)c(C)c2c1=O	2	0	-13	-7	2	-2
CCn1nc(C)cc1-c1nnc(SCC(=O)Nc2ccccc2)n1CCCOC	-1	·	0	10	17	-3
Cc1ccccc1-c1noc(-c2ccccc2F)n1	2	0	54*	·	-18	26
CCC(C)CCN1C(Nc2ccccc2)=NC[C@@H]1Cc1ccccc1 (stereo partly specified)	·	·	2	·	·	5
O=C(NCC(=O)N(c1ccc(F)cc1)C(C(=O)NC1CCCC1)c1cccnc1)c1ccco1 (stereo unspecified)	·	·	16	·	·	12
Oc1ccc(CN2CCCc3ccccc32)c2cccnc12	2	0	-70	-18	-6	-69*
Brc1ccc(CNc2ccc3ncccc3c2)cc1	·	·	79*	·	·	47
CCOC(=O)c1c(-c2ccc(C)o2)csc1NC(=O)COC(=O)c1cccs1	0	0	8	-30	-12	8
COc1ccc(C(C[N+](=O)[O-])c2c(C)[nH]n(-c3ccccc3)c2=O)cc1 (stereo unspecified)	·	·	12	·	·	7
